The list is not random: actives were taken first. Their share in the collection is about 4.1%.
DAX1 inh-1 = DAX1 (NR0B1) inhibitors, primary screen, cell-based, HEK293, Gal4-DAX1, luciferase luminescence | Nuclear receptor subfamily 0 group B member 1 (Homo sapiens), P51843 | HEK293 Gal4-DAX1 luciferase reporter | inhibition, % at 6.75 µM | 340,000 compounds, 0.99% hits;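 active = inhibition above the mean over all tested compounds plus 3 SD, cut at about 4.2% in these data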;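 note: 0% = DAX1-transfected cells with DMSO and 100% = empty-vector control cells with DMSO; inhibition shows as a rise in luminescence from relieved DAX1 repression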
Target sequence (P51843 207-470 limits assumed): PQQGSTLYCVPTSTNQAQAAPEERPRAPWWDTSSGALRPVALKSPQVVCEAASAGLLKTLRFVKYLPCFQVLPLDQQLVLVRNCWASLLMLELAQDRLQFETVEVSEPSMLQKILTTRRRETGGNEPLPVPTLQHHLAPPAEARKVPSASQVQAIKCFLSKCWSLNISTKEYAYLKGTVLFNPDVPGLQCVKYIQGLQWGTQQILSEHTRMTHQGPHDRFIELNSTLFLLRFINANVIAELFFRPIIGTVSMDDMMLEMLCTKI
hgDAF-12 ag = H. glycines DAF-12 receptor agonists, primary screen, cell-based, luminescence, HEK293, GAL4 fusion, UAS-luciferase; activation, % at 6.8 µM; AID 687014, 2013; HEK293 GAL4-hgDAF12 UAS-luciferase reporter, agonist luminescence; normalized to butyrate control; 370,000 compounds, 1.8% hits; Nuclear hormone receptor DAF-12 (Heterodera glycines), GAL4 fusion;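 active = activation above a cutoff set at the mean of all screened compounds plus 3 SD, cut at about 10% in these data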;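 note: 0% = DMSO wells and 100% = sodium butyrate wells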
ssDAF-12 act = S. stercoralis DAF-12 nuclear receptor activators, primary screen, cell-based, luminescence, HEK293, GRIP1 co-expression, lit1-tk-luc; HEK293 ssDAF-12/GRIP1 lit1-tk-luc reporter; % of 3 µM dafachronic acid response; activation, % at 6.8 µM; 370,000 compounds, 1% hits; AID 652126, 2013;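 active = activation above the mean over all tested compounds plus 3 SD, cut at about 0.9% in these data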;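 note: 0% = DMSO-only wells and 100% = 3 µM delta7-dafachronic acid wells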
hcDAF-12 act = H. contortus DAF-12 nuclear receptor activators, primary screen, cell-based, luminescence, HEK293, lit1-tk-luc reporter; HEK293 hcDAF-12 lit1-tk-luc reporter; 0% DMSO, 100% Δ7-dafachronic acid; 370,000 compounds, 1.4% hits; activation, % at 6.8 µM;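 active = activation above the mean of all tested compounds plus 3 SD, cut at about 5.5% in these data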;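 note: 100% = response to 3 µM Δ7-dafachronic acid high control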
DAX1 inh-2 = DAX1 (NR0B1) inhibitors on StAR promoter, primary screen, cell-based, luminescence, SF-1 (NR5A1), full-length DAX-1 | HEK293T StAR-luciferase reporter, SF-1/DAX-1 repression relief | inhibition, % at 6.8 µM | 370,000 compounds, 1.1% hits;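 active = inhibition above the mean over all tested compounds plus 3 SD, cut at about 3.6% in these data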;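 note: 0% = DAX-1 cells with DMSO and 100% = cells lacking DAX-1 with DMSO; higher inhibition means more luminescence from relief of DAX-1 repression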
* = called active by the depositor.

What do the screens show for `COc1ccc2c(c1)CN1C(=O)N(CC(C)C)S(=O)(=O)CC21` (stereo unspecified)?
hgDAF-12 ag: 9.1; ssDAF-12 act: -1.0; hcDAF-12 act: 2.5; DAX1 inh-2: 1.9

Results for NC(=O)c1c(NC(=O)Cn2nc(C(=O)O)c3ccccc3c2=O)sc2c1CCCC2 ?
DAX1 inh-1: 2.7; hgDAF-12 ag: 12.9*; ssDAF-12 act: -1.5; hcDAF-12 act: 0.0; DAX1 inh-2: -0.5

How did Clc1ccc(-c2csc(N/N=C/c3ccco3)n2)cc1 do in these assays?
DAX1 inh-1: 6.2*; hgDAF-12 ag: 4.3; ssDAF-12 act: -1.2; hcDAF-12 act: 2.3; DAX1 inh-2: 0.5

What do the screens show for `CCOc1ccc(S(=O)(=O)NCCCN2CCCC2=O)cc1`?
DAX1 inh-1: -0.6; hgDAF-12 ag: -0.9; ssDAF-12 act: -1.4; hcDAF-12 act: -0.5; DAX1 inh-2: -0.1

What do the screens show for `CC(C)c1ccc(NC(=O)C2=NNC(=O)CC2)cc1`?
DAX1 inh-1: 5.3*; hgDAF-12 ag: 7.3; ssDAF-12 act: -0.9; hcDAF-12 act: 3.3; DAX1 inh-2: 2.2

How did CCCC[C@H]1C2CC(OC(=O)Nc3cc(C)cc(C)c3)C(C2)[C@H]2CCCCN21 (stereo partly specified) do in these assays?
hgDAF-12 ag: 6.8; ssDAF-12 act: -1.5; hcDAF-12 act: -1.6; DAX1 inh-2: -0.3

How did Cc1ccc(S(=O)(=O)NCCNc2ccccc2[N+](=O)[O-])cc1 do in these assays?
DAX1 inh-1: 4.3*; hgDAF-12 ag: -0.2; ssDAF-12 act: -2.2; hcDAF-12 act: -1.0; DAX1 inh-2: 0.8

What do the screens show for `Cc1cc(NC(=O)Cc2ccccc2)no1`?
DAX1 inh-1: -0.7; hgDAF-12 ag: 0.4; ssDAF-12 act: -1.1; hcDAF-12 act: 1.6; DAX1 inh-2: -0.4

Results for O=Nc1c(O)c2ccccc2c2ccccc12 ?
DAX1 inh-1: -6.1; hgDAF-12 ag: -12.2; ssDAF-12 act: -2.4; hcDAF-12 act: -4.8; DAX1 inh-2: -3.0

What do the screens show for `COc1ccc(NC(=O)CS(=O)(=O)Cc2nc(-c3ccc(C)cc3)oc2C)cc1`?
DAX1 inh-1: 0.9; hgDAF-12 ag: 0.6; ssDAF-12 act: -0.8; hcDAF-12 act: 4.0; DAX1 inh-2: -0.4

Results for O=C(COc1ccccc1F)NNC(=O)c1cccc(-n2cccc2)c1 ?
DAX1 inh-1: 1.2; hgDAF-12 ag: 0.7; ssDAF-12 act: -1.1; hcDAF-12 act: 6.3*; DAX1 inh-2: 1.1

Results for Cc1cccc(C)c1NC(=O)CNC(=O)CCC(=O)N1CCOCC1 ?
DAX1 inh-1: -0.7; hgDAF-12 ag: 1.5; ssDAF-12 act: -1.3; hcDAF-12 act: 0.7; DAX1 inh-2: 3.7*

What do the screens show for `O=C(NC1CCCC1)C(c1ccc(F)cc1)N(Cc1ccc(F)cc1)C(=O)CCl` (stereo unspecified)?
DAX1 inh-1: -0.5; hgDAF-12 ag: 1.5; ssDAF-12 act: -1.4; hcDAF-12 act: 1.5; DAX1 inh-2: 0.2

How did O=C(O)CC(NNC(=O)c1ccccc1)C(=O)Nc1ccc([N+](=O)[O-])cc1 (stereo unspecified) do in these assays?
DAX1 inh-1: 8.4*; hgDAF-12 ag: 1.7; ssDAF-12 act: -1.3; hcDAF-12 act: 2.0; DAX1 inh-2: 0.9

Results for COc1ccc(NC(=S)c2ccc(N(C)C)cc2)cc1 ?
DAX1 inh-1: 1.9; hgDAF-12 ag: 8.5; ssDAF-12 act: 0.1; hcDAF-12 act: 4.2; DAX1 inh-2: 3.8*

Results for COC(=O)/C(=C\Nc1ccccc1N)c1ncc(C(F)(F)F)cc1Cl ?
DAX1 inh-1: 1.3; hgDAF-12 ag: 11.7*; ssDAF-12 act: 0.7; hcDAF-12 act: 5.7*; DAX1 inh-2: 4.3*

Results for O=S(=O)(Cc1cc(-c2ccccc2)no1)c1ccccc1 ?
DAX1 inh-1: -1.1; hgDAF-12 ag: 9.6; ssDAF-12 act: -0.7; hcDAF-12 act: -0.1; DAX1 inh-2: 2.6

What do the screens show for `COC(=O)[C@H](C(C)C)N(CCc1cn(CC2CCCCC2)nn1)S(=O)(=O)c1ccccc1Br`?
hgDAF-12 ag: -3.8; ssDAF-12 act: -0.9; hcDAF-12 act: -3.1; DAX1 inh-2: -1.8

How did Cc1ccc2cc(CCNC(=O)c3ccco3)c(=O)[nH]c2c1 do in these assays?
DAX1 inh-1: 1.3; hgDAF-12 ag: 6.3; ssDAF-12 act: -0.7; hcDAF-12 act: 1.0; DAX1 inh-2: 2.1

Results for CC1=CC2C3C(=O)N(c4ccccc4)C(=O)C3C1C(=O)C2(O)C(C)C (stereo unspecified) ?
hgDAF-12 ag: 0.8; ssDAF-12 act: -0.9; hcDAF-12 act: 1.4; DAX1 inh-2: -0.7

What do the screens show for `O=C(c1ccc(-c2ccccc2Cl)o1)N1CCCC(C(F)(F)F)C1` (stereo unspecified)?
DAX1 inh-1: 1.0; hgDAF-12 ag: 3.4; ssDAF-12 act: -1.1; hcDAF-12 act: 0.2; DAX1 inh-2: 3.2

What do the screens show for `CC(=O)c1ccc(-n2c(-c3cc(-c4ccsc4)n[nH]3)n[nH]c2=S)cc1`?
DAX1 inh-1: 0.2; hgDAF-12 ag: -0.7; ssDAF-12 act: -1.5; hcDAF-12 act: -1.4; DAX1 inh-2: -1.2

How did Cc1ccccc1CN1CCCCC(NC(=O)C2CCCCC2)C1=O (stereo unspecified) do in these assays?
hgDAF-12 ag: -1.0; ssDAF-12 act: -1.0; hcDAF-12 act: -3.1; DAX1 inh-2: -1.6

What do the screens show for `COc1ccc(NC(=O)c2onc(C)c2Cl)cc1`?
DAX1 inh-1: 0.9; hgDAF-12 ag: 8.2; ssDAF-12 act: 0.9*; hcDAF-12 act: 4.8; DAX1 inh-2: 1.5

What do the screens show for `O=C(COC(=O)c1c[nH]c2ccccc12)NCc1ccccc1`?
DAX1 inh-1: 4.7*; hgDAF-12 ag: 0.9; ssDAF-12 act: -0.7; hcDAF-12 act: 1.4; DAX1 inh-2: -0.1

How did CCOC(=O)c1cc(-c2csc(Nc3ccccc3Cl)n2)on1 do in these assays?
DAX1 inh-1: 3.9; hgDAF-12 ag: 0.5; ssDAF-12 act: 1.5*; hcDAF-12 act: 3.2; DAX1 inh-2: 0.6

Results for Cc1cc(C)nc(CC(N)=O)n1 ?
DAX1 inh-1: 5.9*; hgDAF-12 ag: 0.1; ssDAF-12 act: -1.5; hcDAF-12 act: 0.0; DAX1 inh-2: -0.4

How did CCOc1cc(CNc2ccc3c(c2)CCC3)ccc1O do in these assays?
DAX1 inh-1: 1.4; hgDAF-12 ag: 2.8; ssDAF-12 act: 1.2*; hcDAF-12 act: 4.5; DAX1 inh-2: -1.1
